Measured values: PubChem BioAssay (NCI)
“And” between values parts separate entries of the source, which are not always exact repeats. Equal values may be shown once. The panel holds about 79,000 compounds, 15% with a hit somewhere; the sample as a whole holds those more often. Some structures have more than one record in an assay (separate samples or runs), and their calls can disagree. The source made the active and inactive calls. Rule as the data show it: active = growth inhibition above about 70%; inactive = the rest.

Key:
[1] = NCI Yeast Anticancer Drug Screen. Data for the rad52 strain (AID 147);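 also: 0% = growth of vehicle-treated control cultures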; conditions: S. cerevisiae rad52 mutant growth inhibition, stronger effect = higher value
Outline: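 Vehicle-treated cultures served as the reference for growth inhibition of compound-exposed yeast bearing a DNA repair mutation.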

[2] = NCI Yeast Anticancer Drug Screen. Data for the wt1 strain (AID 149);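 also: 0% = growth of vehicle-treated wt1 cultures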; conditions: S. cerevisiae wt1 strain (SPY 50644) growth inhibition, stronger effect = higher value
Outline: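 Vehicle-normalised growth inhibition; strain wt1; compound exposure.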

[3] = NCI Yeast Anticancer Drug Screen. Data for the rad50EPP+ strain (AID 151);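 also: 0% = growth of vehicle-treated control cultures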; conditions: S. cerevisiae rad50 mutant strain, stronger effect = higher value
Outline: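 In this screen, rad50EPP+ yeast were exposed to compounds. Growth inhibition was scored against vehicle-treated controls.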

[4] = NCI Yeast Anticancer Drug Screen. Data for the mgt1 strain (AID 153); conditions: S. cerevisiae mgt1 mutant growth inhibition, stronger effect = higher value
Outline: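 mgt1 strain exposed; growth vs vehicle control recorded as inhibition.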

[5] = NCI Yeast Anticancer Drug Screen. Data for the rad50 strain (AID 155);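 also: 0% = growth of vehicle-only cultures of the same strain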; conditions: S. cerevisiae rad50 strain growth inhibition, stronger effect = higher value
Outline: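 A DNA repair-deficient yeast mutant serves as the test organism; compound-induced growth inhibition is calculated against vehicle-treated cells.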

[6] = NCI Yeast Anticancer Drug Screen. Data for the mec2-1 strain (AID 157); conditions: S. cerevisiae mec2-1 strain, stronger effect = higher value
Outline: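 Vehicle-treated cultures served as reference for growth inhibition of compound-exposed mec2-1 yeast.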

[7] = NCI Yeast Anticancer Drug Screen. Data for the rad14 strain (AID 159);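 also: 0% = growth of vehicle-treated control cultures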; conditions: S. cerevisiae rad14 strain growth inhibition, stronger effect = higher value
Outline: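 Vehicle-treated cultures served as the baseline for growth inhibition of a DNA repair-mutant yeast strain exposed to each compound.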

[8] = NCI Yeast Anticancer Drug Screen. Data for the sgs1 mgt1 strain (AID 161);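 also: 0% = growth of cultures given vehicle only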; conditions: S. cerevisiae sgs1 mgt1 strain, stronger effect = higher value
Outline: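 Mutant yeast exposed to compound; growth scored against vehicle-only wells.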

[9] = NCI Yeast Anticancer Drug Screen. Data for the CLN2oe strain (AID 163);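 also: 0% = growth of vehicle-only control cultures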; conditions: S. cerevisiae CLN2oe strain, stronger effect = higher value
Outline: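 Inhibition relative to vehicle-treated yeast is reported. Cells: strain with genetic alteration in cell-cycle control, grown with compound.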

[10] = NCI Yeast Anticancer Drug Screen. Data for the cln2 rad14 strain (AID 165);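 also: 0% = growth equal to vehicle treated cultures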; conditions: S. cerevisiae cln2 rad14 strain, stronger effect = higher value
Outline: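 Each compound was tested on cln2 rad14 yeast. Inhibition of growth was calculated against vehicle-exposed controls.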

[11] = NCI Yeast Anticancer Drug Screen. Data for the bub3 strain (AID 167); conditions: S. cerevisiae bub3 mutant strain, stronger effect = higher value
Outline: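 Inhibition values come from growth of compound-treated mutant yeast normalised to vehicle-treated controls.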

[12] = NCI Yeast Anticancer Drug Screen. Data for the wt2 strain (AID 169);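 also: 0% = growth of vehicle-treated yeast cultures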; conditions: S. cerevisiae wt2 strain growth inhibition, stronger effect = higher value
Outline: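 Inhibition of yeast growth was determined after compound treatment, normalised to controls receiving only vehicle.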

[13] = NCI Yeast Anticancer Drug Screen. Data for the mlh1 strain (AID 171);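 also: 0% = growth of vehicle-treated control cultures of the same strain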; conditions: S. cerevisiae mlh1 strain growth inhibition, stronger effect = higher value
Outline: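 Vehicle-normalised growth inhibition of a repair- or checkpoint-altered yeast strain following compound treatment.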

[14] = NCI Yeast Anticancer Drug Screen. Data for the sgs1 strain (AID 173);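 also: 0% = growth of vehicle-only control cultures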; conditions: S. cerevisiae sgs1 mutant, stronger effect = higher value
Outline: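 Screen format: yeast with repair or checkpoint alterations, compound exposure, growth read relative to vehicle.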

[15] = NCI Yeast Anticancer Drug Screen. Data for the mlh1 rad18 strain (AID 175); conditions: S. cerevisiae mlh1 rad18 strain growth inhibition, stronger effect = higher value
Outline: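 Vehicle-treated cultures served as the reference for growth inhibition in a yeast strain carrying DNA damage repair alterations exposed to each compound.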

[16] = NCI Yeast Anticancer Drug Screen. Data for the rad18 strain (AID 177); conditions: S. cerevisiae rad18 mutant growth inhibition, stronger effect = higher value
Outline: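 Test articles were incubated with altered yeast defective in DNA damage repair. Results are given as inhibition of growth versus vehicle.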

[17] = at 5.0 µM (retest, dose inferred, filed as 0.5)
[18] = at 50.0 µM (retest, dose inferred, filed as 5.0)

Measured: growth inhibition

Cc1ccc(Sc2ccccc2N)cc1
active: [1]; at 100.0 µM 98% | [2]; at 100.0 µM 99% | [3]; at 100.0 µM 93% | [4]; at 100.0 µM 98% | [5]; at 50.0 µM 90.5% | [5]; at 100.0 µM 98% | [6]; at 50.0 µM 92.3% | [6]; at 100.0 µM 98% | [7]; at 100.0 µM 99% | [8]; [18] 91% and 73% | [8]; at 50.0 µM 93.2% | [9]; at 100.0 µM 98% | [10]; at 50.0 µM 91.7% | [11]; [18] 94% and 81% | [11]; at 50.0 µM 92% | [11]; at 100.0 µM 98% | [12]; at 100.0 µM 98% | [13]; at 100.0 µM 98% | [14]; at 100.0 µM 98% | [15]; [18] 90% and 73% | [15]; at 50.0 µM 90.5% and 91% | [16]; at 100.0 µM 98%
94% (active) and 67% (inactive): [10]; [18]
95% (active) and 64% (inactive): [6]; [18]
inactive: [1]; at 1.2 µM 9% | [1]; at 3.7 µM -3% | [1]; at 11.0 µM -13% | [1]; at 33.0 µM 45% | [2]; at 1.2 µM 16% | [2]; at 3.7 µM 6% | [2]; at 11.0 µM -7% | [2]; at 33.0 µM 42% | [3]; at 1.2 µM 8% | [3]; at 3.7 µM -1% | [3]; at 11.0 µM 16% | [3]; at 33.0 µM 64% | [4]; at 1.2 µM 0% | [4]; at 3.7 µM -17% | [4]; at 11.0 µM -21% | [4]; at 33.0 µM 38% | [5]; at 1.2 µM 0% | [5]; at 3.7 µM -3% | [5]; [17] 31% and 32% | [5]; at 11.0 µM -12% | [5]; at 33.0 µM 17% | [6]; at 1.2 µM -30% | [6]; at 3.7 µM -18% | [6]; [17] 50% and 23% | [6]; at 11.0 µM -32% | [6]; at 33.0 µM 25% | [7]; at 1.2 µM -4% | [7]; at 3.7 µM -18% | [7]; at 11.0 µM -10% | [7]; at 33.0 µM 32% | [8]; [17] -5% and 43% | [9]; at 1.2 µM 22% | [9]; at 3.7 µM 12% | [9]; at 11.0 µM -3% | [9]; at 33.0 µM 46% | [10]; [17] 42% and 29% | [11]; at 1.2 µM -6% | [11]; at 3.7 µM -2% | [11]; [17] 34% and 40% | [11]; at 11.0 µM -10% | [11]; at 33.0 µM 24% | [12]; at 1.2 µM -16% | [12]; at 3.7 µM -2% | [12]; at 11.0 µM -17% | [12]; at 33.0 µM 35% | [13]; at 1.2 µM 5% | [13]; at 3.7 µM -6% | [13]; at 11.0 µM 14% | [13]; at 33.0 µM 57% | [14]; at 1.2 µM 8% | [14]; at 3.7 µM -2% | [14]; at 11.0 µM -3% | [14]; at 33.0 µM 51% | [15]; [17] 32% and 37% | [16]; at 1.2 µM -16% | [16]; at 3.7 µM -13% | [16]; at 11.0 µM -21% | [16]; at 33.0 µM 12%
95% (active) and 62% (inactive): [5]; [18]
